Assay results taken from the supplement of paper PMC6555819.

Legend:
Assay in all cases: PBM binding z-score (relative to random genomic background probes); higher = stronger binding; sequences stand for … in GC…GCGATTGACAGCGTAGAATGAAGG
[1] = test system: FXR:RXRa (NR concentration 270 nM, RXRa partner concentration 90 nM)
Procedure, shortened: (§1)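 Custom Agilent 4×180K protein-binding microarrays carried double-stranded probes, each with a 34-nt variable region. These regions held direct-repeat seeds, single-nucleotide variants, half-site ablations and random human genomic background sequences. Ligand-free nuclear receptor dimers were incubated on the arrays for 1 h, antibodies against each partner (one per run) detected binding, and scanned fluorescence was regression-normalized. Binding z-scores take the random background probes as reference.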

[2] = test system: LXRa:RXRa (NR concentration 270 nM, RXRa partner concentration 90 nM)
Procedure, shortened: as §1

[3] = test system: LXRa homodimer (NR concentration 270 nM)
Procedure, shortened: as §1

[4] = test system: LXRb:RXRa (NR concentration 270 nM, RXRa partner concentration 90 nM)
Procedure, shortened: as §1

[5] = test system: LXRb homodimer (NR concentration 270 nM)
Procedure, shortened: as §1

[6] = test system: PPARa:RXRa (NR concentration 270 nM, RXRa partner concentration 90 nM)
Procedure, shortened: as §1

[7] = test system: PPARg:RXRa (NR concentration 180 nM, RXRa partner concentration 90 nM)
Procedure, shortened: as §1

[8] = test system: PPARg:RXRa 270nM:90nM, anti-RXR (NR concentration 270 nM, RXRa partner concentration 90 nM)
Procedure, shortened: as §1

[9] = test system: PPARg:RXRa 30nM:10nM, anti-RXR (NR concentration 30 nM, RXRa partner concentration 10 nM)
Procedure, shortened: as §1

[10] = test system: PPARg:RXRa 90nM:30nM, anti-RXR (NR concentration 90 nM, RXRa partner concentration 30 nM)
Procedure, shortened: as §1

Sequence	PBM binding z-score [1]	PBM binding z-score [2]	PBM binding z-score [3]	PBM binding z-score [4]	PBM binding z-score [5]	PBM binding z-score [6]	PBM binding z-score [7]	PBM binding z-score [8]	PBM binding z-score [9]	PBM binding z-score [10]
CCTCAGAGGACAGAAGGTCAGAGCTGTCCGCTTT	1.31	1.63	-0.13	1.24	-0.707	2.19	0.358	0.634	-0.132	0.513
ACTCGGAGGACAAAGATCAGAGCTACGCCAGTGA	-0.308	-0.42	-0.56	-0.616	-0.443	0.399	1.61	2.24	0.508	1.43
GCATATAGATAATACAAGGTGAAAGTCCGATTGT	0.079	0.0374	0.245	0.117	-0.118	0.578	1.21	0.513	0.278	0.522
CTCGAAAGGTCGTGCTCTGGTGAGTATACCAAAC	4.94	3.65	0.255	3.52	0.0875	4.94	2.33	3.59	0.836	2.12
TCTATTAGTTGAGGGGCAACCGACGAGTCCGTTT	0.999	0.876	0.028	1.41	0.923	1.18	0.143	1.75	3.58	2.71
CAAACTAGGTCACGAAAAGTCAAAGTCGAATGAC	4.52	5.32	0.989	3.22	0.716	5.53	9.43	7.43	5.91	7.51
CTCGAAAGCTCGGTTGAGGTGAGTATACGGATAA	-0.222	-0.554	-0.444	-0.393	-0.608	-0.294	-0.189	-0.312	-0.328	-0.403
AATACAGGGTCATCCTAGGCCAGAGTACGCACAG	7.59	6.64	3.26	5.25	1.72	6.4	6.74	5.93	2.82	4.48
TCGAGTAGGTAAGGGGCATTCAGAATGGCGTCGA	-0.106	-0.02	-0.436	0.42	-0.693	0.747	0.463	1.71	1.19	1.41
GCATTTAGGTAATACAAGGTGAAAGTCCGATTGT	1.45	1.54	0.274	0.493	-0.034	1.27	0.514	1.03	0.425	0.682
TAGCCTAGGTCATTAAGGGGCCAGTATAGAAAGC	3.58	3.35	0.285	2.67	0.552	3.21	1.75	2.07	0.301	1.11
GGAATGAGGGCAAGTTGATAGCAGAGTTTGATGG	1.28	0.752	-0.149	0.54	0.0849	2.08	1.6	1.56	0.431	0.993
ACTATTAGGTGAGACGAGGGCAACCGATAGGTTG	1.3	0.503	0.00247	0.202	-0.293	1.5	1.44	1.19	0.65	0.864
ACTATAAGTTGACTTAGGGCAACCGATACGACGC	0.483	0.919	0.287	0.215	0.348	0.427	1.23	0.205	0.44	0.54
TCTTGTAGATCAATGGAGGTTAAGAAAGTGCGCT	0.901	2.8	0.173	1.3	-0.0128	1.52	-0.31	1.5	2.83	2.18
GCGACTGGGGCAAAGCAGGTCACCATAAGGTTGG	0.839	1.93	-0.00602	1.53	-1.06	3.18	2.77	2.65	0.521	1.7
TCTTGTAGATCAATGGTTAAGAAAGCCGAAGCCT	0.494	0.359	-0.126	-0.0354	-0.123	0.608	0.23	2.48	3.07	2.99
TCTTGTAGATCAACAAGAGGTTAAGAAAGATCGA	0.445	2.13	0.311	1.41	-0.334	1.96	0.437	1.19	2.15	1.59
TCAAGTAGGTTAGGGGCATTCAGAATGGCGTCGA	0.99	0.718	0.21	1.28	0.587	2.19	2.64	3.58	3.71	3.65
ATCTCTAGGTAAGACTCAGTTCTGTGAAGAACGC	0.335	0.184	0.199	0.00724	0.696	0.118	-0.0876	-0.0102	-0.0402	-0.012
CCTATTAGTTGACCATAAGGGCAACCTAAGCTCG	1.15	0.43	0.487	0.701	0.685	0.846	0.521	0.842	0.125	0.491
TTACCAATGTGAAAGGTCGTTGATGCACGCCTTG	1.7	2.12	0.874	1.91	0.227	3.26	4.36	5.96	3.68	6.14
CCTACTGGGCCATCAGGTAATTGATATCAACGTT	-0.165	-0.235	-0.14	-0.089	-0.373	0.452	1.15	1.85	0.313	1.17
ATATGTAGGTTAAGGGTCATTGAGGTTGGTTCGC	5.02	4.71	3.01	4.45	1.6	6.56	11.9	10	10.5	10.7
ACTAGTTGGTCAACTGAGGTCACACACAATTCGG	4.03	4.75	3.24	3.99	0.711	4.31	3.06	3.01	0.826	2.8

Sequence	PBM binding z-score [1]	PBM binding z-score [2]	PBM binding z-score [3]	PBM binding z-score [4]	PBM binding z-score [5]	PBM binding z-score [6]	PBM binding z-score [7]	PBM binding z-score [8]	PBM binding z-score [9]	PBM binding z-score [10]
AGTCAAAGTGCACTAGGTAACGTAAGATTCAGCT	-0.308	-0.0298	-0.372	-0.0247	-0.424	1.85	3.36	3.28	1.04	1.89
GATACAGGGTCAGCTAGAGGCCAGAGTCTGGAAA	4.63	2.79	-0.316	2.18	-0.91	4.47	3.57	3.41	0.796	2.27
CGTCAAAGTTCAAGGTAACCTAACAGAAAGCAGC	6.46	5.68	2.88	3.53	0.767	5.05	4.79	5.23	1.93	3.95
CCAACTAGGTCATCCAGGACAGTGAATACATTGA	3.96	2.83	1.3	2.48	0.7	4.41	6.66	5.59	2.96	4.83
TGAATGAGGTTAAAGATCAGAGAACGTGGCGTCG	3.2	2.25	-0.274	1.7	0.104	4.43	6.08	6.65	5.22	6.58
CGTCCTAGGTCAGCAGGTCAGTGAAAGCGACGTG	2.92	2.04	0.0283	1.6	-0.603	3.23	2.32	3.21	0.151	1.87
CCAGACAGGTGAGATGGTAACTCAGCCTCGATTA	-0.218	-0.133	0.219	-0.0689	-0.491	0.132	0.33	0.151	-0.316	-0.00959
CCTCGGAGGACCGAAGGTCAGAGCTGTCCGCTTT	0.789	1.42	-0.056	0.863	-1.03	1.61	-0.382	1.16	-0.716	0.325
AGAACGAGGTTAAGATCAGGGAAACAGAATACAT	2.1	2.05	0.0843	2.09	0.134	3.4	1.98	1.92	0.64	1.61
CAAACTAGGTCACAGAGGTGAAAGTCCGTGCGTA	5.7	4.38	0.932	3.33	0.56	5.82	9.16	7.57	5.73	7.6
TCATATAGGTAAATGCTAGGTGGAAGTCCGATCT	0.532	0.496	0.0241	0.66	-0.216	0.983	0.493	2.41	3.84	2.88
TCATATAGGTAAAAGGGGAAAGTCGGTGTGGTAA	1.2	0.984	0.33	1.32	0.445	3.75	6.27	6.98	6.37	7.9
TCTGCTAGTTCAGTTGGTCAGCTAACGAGCTGCC	-0.661	-0.0879	-0.708	-0.52	0.193	0.1	-1.03	0.545	1.27	0.794
GCTATTAGTTGAAAGGGCAACCGGATGATTCTCG	0.785	0.839	0.362	0.759	-0.334	2.31	2.78	4.56	2.87	4.49
ACTGTTAGTTGACTTAGGGCAACCGATACGACGC	0.539	0.575	0.206	0.367	1.15	0.0221	0.731	0.221	0.105	-0.111
TATACATGGTCAAAGGCCAGAGTACGAATGTCGA	0.397	0.672	0.238	0.37	0.623	1.64	3.14	4.34	2.32	4.31
ACTCCGAGGACAAAGGTCAGAGCTACGCCAGTGA	4.86	4.4	1.86	3.99	0.764	4.91	8.48	7.6	6.18	8.09
CCTCGGAGGAGAGAAGGTCAGAGCTGTCCGCTTT	0.811	0.874	-0.155	0.734	-0.806	1.62	-0.501	0.307	-0.994	-0.582
CGTCCAAGGTCAAACGTCAGTGAAGAGATGACGG	7.81	5.85	1.39	4.54	1.77	6.06	5.95	6.15	3.64	5.2
GCTGCTAGGTCAGGTTGGTCAGCTTACGGGTACG	1.11	0.781	-0.122	0.397	-0.0807	1.07	0.483	0.904	-0.57	0.294
ACTTGCAGGCCAAGGGTCACTCAAGATTAGTCCG	2.94	2.83	0.304	2.98	0.0149	4.99	8.46	7.35	6.52	7.71
AGAATGAGGTTATACGTAGAACAGGGAAGAAAGT	2.01	1.58	-0.14	1.56	0.0441	3.07	2.2	1.83	1.07	1.68
TCTTGTAGATCAATAGCGGTTAAGAAAGTGCGCT	0.25	0.57	0.174	0.435	-0.253	0.5	-0.524	1.28	2.75	2.17
CGTCAAAGTTCAATTAAGGTAACGTAAAGCACGC	6.45	5.3	3.51	3.7	2.06	4.58	4.09	4.67	1.7	3.44
